Screening results as filed in PubChem.
An excerpt weighted towards active compounds, which were near 0.63% of everything screened.
HIF act – HIF pathway transcriptional activation | U2OS HRE-luciferase reporter, luminescence; normalized: DMSO 0%, desferrioxamine 100% | activation, % at 7.5 µM (by protocol) | hit rate 0.32% among 300,000;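 active = mean activation of at least 10% of the iron chelator positive control signal, with at least half of replicates also reaching 10%; inconclusive = mean and replicate majority disagree about reaching 10%; inactive = mean and most replicates under 10%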
NTR1 ag – activates human neurotensin receptor 1; AID 493036; hit rate 0.17% among 330,000; P30989; NTR1-U2OS beta-arrestin-GFP spot imaging, agonist mode; activation, % at 20 µM;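 active = activation at or above 40% of the spot to cytoplasm intensity ratio, with at least 20 cells analyzed; inconclusive = wells under 20 cells, flagged as cytotoxic or low count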;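 note: 0% = DMSO without peptide and 100% = 100 nM NTR1 peptide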
Target sequence (P30989 whole entry, looked up): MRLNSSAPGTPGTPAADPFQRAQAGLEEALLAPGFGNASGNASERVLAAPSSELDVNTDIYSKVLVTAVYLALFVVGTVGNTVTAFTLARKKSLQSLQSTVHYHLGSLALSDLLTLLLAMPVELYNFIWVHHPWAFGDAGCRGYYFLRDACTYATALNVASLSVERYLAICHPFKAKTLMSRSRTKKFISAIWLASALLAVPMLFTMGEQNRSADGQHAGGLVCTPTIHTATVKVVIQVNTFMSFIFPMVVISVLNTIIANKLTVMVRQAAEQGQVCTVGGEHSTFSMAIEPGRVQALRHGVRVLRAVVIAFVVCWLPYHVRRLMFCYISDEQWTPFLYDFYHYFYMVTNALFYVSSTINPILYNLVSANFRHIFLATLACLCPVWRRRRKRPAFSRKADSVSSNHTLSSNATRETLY
Platelet DG rel – platelet dense granule release activity; human platelet-rich plasma, SFLLRN dense granule ATP release, luminescence; inhibition, %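 (compounds screened at 7.5 µM in platelet-rich plasma)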; hit rate 0.22% among 300,000; AID 1663;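 active = mean replicate score, as percent of positive control, at or above 50; inconclusive = mean below 50 but at least one replicate at or above 50; inactive = mean and every replicate below 50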
* = called active by the depositor; ? = inconclusive; . = not tested or not shown.

SMILES | HIF act | NTR1 ag | Platelet DG rel
COc1cc2c(cc1OC)-c1cc(N3CCc4ccccc43)nc(=O)n1CC2 | -0.2 | 1.0 | ?
COc1ccc(-c2cc3c(nn2)-c2ccccc2C3=O)cc1 | -1.0 | -0.1 | 55.5*
CCCCNc1ccc(C(CC(N)=O)NC(=O)Cc2cccc3ccccc23)cc1[N+](=O)[O-] (stereo not given) | -0.7 | -0.5 | 0.6
O=C(CSCc1ccccc1)Nc1ccc(S(=O)(=O)N2CCOCC2)cc1 | 0.7 | 1.0 | -0.6
COc1cc2c(cc1OC)-c1cc(Nc3ccc(C)cc3)nc(=O)n1CC2 | -11.3 | 3.4 | 113.0*
Cc1cc(C)cc(C(=O)NCC(=O)OCN2C(=O)c3ccccc3C2=O)c1 | . | 2.4 | .
Cc1ccc2nc(-c3ccccc3NC(=O)CCC(=O)O)c(=O)[nH]c2c1 | 24.1* | -0.5 | -3.4
CC(C)(C)OC(=O)NCCCCCc1cn([C@@H](CO)C(=O)NCCCCCCCCCCC(=O)N2CCN(C(=O)OC(C)(C)C)CC2)nn1 | . | 82.3* | .
O=S(=O)(NCc1ccncc1)c1ccc(Br)s1 | 0.7 | -0.5 | 5.8
O=C(CSCc1ccco1)Nc1cc(C(F)(F)F)ccc1N1CCOCC1 | 0.1 | 0.5 | -9.7
COc1ccccc1/C=N/Nc1nccnc1Cl | 2.0 | -0.5 | 67.5*
COc1cccc(/C=N/Nc2ncccc2[N+](=O)[O-])c1OC | -4.8 | 0.2 | 81.9*
Cc1cccc(C)c1OCCOC(=O)c1cccc(S(=O)(=O)N2CCOCC2)c1 | . | 3.6 | .
O=C(Nc1ccc(Cl)c(C(F)(F)F)c1)c1ccncc1 | 0.3 | 2.5 | 2.2
Cc1nnsc1C(=O)N/N=C/c1ccccc1 | 0.0 | 3.2 | -7.2
COc1ccc(/C=N/NC(=O)c2nc(-c3ccccc3)n(-c3ccccc3)n2)cc1 | 0.7 | 5.7 | -18.0
C=CCNC(=S)N/N=C(\C)c1ccccn1 | 13.5* | 5.2 | -0.6
CC(C)c1ccc(-c2c(C#N)c(N)nc3c2CCCCC3)cc1 | 267.9* | 2.9 | 7.0
O=C1c2ccccc2C(O)(c2ccccc2)N1CCc1ccccc1 (stereo not given) | -0.6 | 2.8 | -5.1
CC(=O)/C(C=Nc1noc(C)c1Br)=C(\C)O | -0.6 | -0.7 | -6.0
Cc1cc(NC(c2cccnc2)c2ccc3cccnc3c2O)no1 (stereo not given) | 22.0* | -1.0 | -2.8
Cc1cccc(/C=N/NC(=O)c2cc(-c3cccnc3)nc3c2c(C)nn3-c2ccccc2)c1 | 0.4 | 1.0 | 12.6
COc1cc(O)oc1C=Nc1ccc(Cl)cc1 | 0.1 | -0.9 | -7.5
O=C(NCCCc1ccccc1)c1c(O)nc2sccn2c1=O | 2.4 | 1.1 | 5.8
c1ccc(-c2noc(CN3CCOCC3)n2)cc1 | 0.5 | -0.2 | -6.7
SMILES | HIF act | NTR1 ag | Platelet DG rel
Oc1[nH]c2ccccc2c1N=NC(=S)N1CCOCC1 | 11.3* | 4.4 | -1.3
O=C(CC1NC(=O)NC1=O)Nc1ccc(Cl)cc1 (stereo not given) | -0.5 | 7.8 | -0.9
CCCCn1c(N)c(N(Cc2ccccc2OC)C(=O)c2cc(=O)[nH]c3ccccc23)c(=O)[nH]c1=O | -21.1 | 0.1 | -10.6
CC(=O)c1ccc(N2CCN(S(=O)(=O)c3ccc(-c4cc(C)no4)s3)CC2)cc1 | 0.5 | -1.0 | -3.3
OC1CN=C2C=CC=CN2C1 (stereo not given) | -0.2 | 1.4 | 53.8*
COc1ccc(C(=O)CSc2ccc(-c3ccccc3)nn2)cc1 | -0.1 | -1.0 | -2.6
Cc1cnn(-c2cc(N/N=C/c3ccccc3F)ncn2)c1 | 0.2 | 1.6 | -1.3
CC1CC(=O)NN=C1c1ccc(N)c([N+](=O)[O-])c1 (stereo not given) | -1.3 | -0.7 | 60.9*
Cc1cc(C)cc(OCC(=O)Nc2cccc(-c3nc4ncccc4o3)c2)c1 | -0.3 | 18.9 | 1.9
COc1ccc(N2C(=O)/C(=C3/C=CC=CN3C)SC2=S)cc1 | -0.7 | -0.3 | 2.7
CC(=O)Nc1ccc(NC(=O)c2cc([N+](=O)[O-])cc([N+](=O)[O-])c2)cc1 | -0.6 | 0.3 | 3.6
COCCOCC(=O)Nc1ccc(S(=O)(=O)Nc2cc(C)nc(C)n2)cc1 | 1.3 | 0.2 | -1.5
CC/C(C)=N/Nc1ccc(S(=O)(=O)N2CCCC2)cc1[N+](=O)[O-] | -2.1 | -2.3 | 7.7
CCOc1ccc(C(=O)NCC2CCCO2)cc1OCC (stereo not given) | 11.3* | 0.2 | -1.5
Cc1ccc(-c2cnc3ccccc3n2)cc1C | -3.8 | 2.8 | 20.0
CCCc1ccc(C(=O)O/N=C(\N)c2ccccn2)cc1 | -3.8 | 2.4 | 76.9*
CC(=O)NS(=O)(=O)c1ccc(NC(=O)c2cc3c(=O)n4ccccc4nc3s2)cc1 | 0.2 | -0.1 | 12.6
CC(=O)NC(c1ccccc1)c1cc([N+](=O)[O-])c2cccnc2c1O (stereo not given) | 1.8 | 1.0 | 2.7
COc1ccccc1CC(=O)N1CCOCC1 | -0.4 | -0.8 | -7.2
O=[N+]([O-])c1cccc(/C=C/c2ccc3cccc(O)c3n2)c1 | 13.3* | 7.6 | -2.4
C/C(=N\NC(=O)c1cc(-c2cccnc2)nc2ccccc12)c1ccccc1O | 17.6* | 1.1 | -3.0
CC1CCN(C(=O)C(C)OC(=O)CSc2ccc([N+](=O)[O-])cc2)CC1 (stereo not given) | . | -1.8 | .
COC(=O)CSc1nc(N)c2c3c(sc2n1)CCCC3 | 0.5 | -0.9 | -0.7
CCN(CC)CCCNc1cc2n(c(=O)n1)CCc1cc(OC)c(OC)cc1-2 | 0.5 | 0.3 | -1.3
Cc1ccc(OCCNS(=O)(=O)c2ccc(N3CCCC3=O)cc2)cc1 | . | -1.1 | .
SMILES | HIF act | NTR1 ag | Platelet DG rel
CCN(CC(=O)Nc1ccc2c(c1)OCCO2)CC(=O)Nc1ccc2c(c1)OCO2 | 54.0* | -1.8 | -5.0
CCn1c(C(=O)N2CCC(C(=O)NCCCSC3CCCCC3)CC2)cc2sccc21 | -0.1 | 0.8 | 69.4*
CC(C)c1nnc(NC(=O)CCC(=O)NC2CC2)s1 | 17.9* | -1.5 | 54.7*
Cc1ccc(N(C)C(=O)c2cc(S(=O)(=O)N3CCc4ccccc43)cn2C)cc1 | -0.6 | 0.9 | 10.4
CC/C(=N/NC(=O)c1ccc(Br)cc1)c1ccc(OCCN2CCOCC2)cc1 | 0.3 | 1.7 | 14.5
O=C(NCCc1ccc(Cl)cc1)c1ccc(CS(=O)Cc2ccc(Cl)cc2)o1 (stereo not given) | 0.1 | 2.1 | 12.1
Cc1c(C(C)C[C@H](C)O)oc(=O)c2c1Oc1c(C)c(C(C)C[C@H](C)O)oc(=O)c1C2 (stereo not given in full) | . | 3.1 | .
O=C(COc1ccccc1C(=O)N/N=C\c1ccc(O)c(O)c1)N/N=C/c1ccc(O)c(O)c1 | -0.1 | 0.4 | 7.8
CC(C)C1Oc2ccccc2C(=O)N(CC(=O)c2ccc3c(c2)OCCO3)C1=O (stereo not given) | 4.7 | 3.3 | -4.6
COc1ccccc1CNC(=O)[C@H](Cc1c[nH]c2ccccc12)NC(=O)[C@@H]1Cc2ccccc2CN1 | 0.2 | -0.4 | 5.9
CC(C)Sc1nc(N)c2c3c(sc2n1)CN(C)CC3 | 12.7* | 0.5 | -0.8
